# In the OligoGym collection:
# Biological target: TMEM90B
# Assay: pooled miR-30 sensor sort-seq; sequence = guide strand
# Settings: shRNA
# Further: reference of the scale not given here.
row,Sequence,sensor-assay potency score (higher = more potent)
1,ATCATTTGTACTGTACAGCATC,-1.17
2,TTATTTCTCAGCATTCATCTGG,0.827
3,TATTTCTCAGCATTCATCTGGT,0.677
4,TGTGTCGCTTGAGTAGTCGCTC,0.302
5,TTTCTCAGCATTCATCTGGTAA,-0.53
6,TCGATGAAGGTGGTCTCGCAGC,-1.08
7,TTGTATATTGCTAATGCGGTGG,-0.114
8,TCACTCTCTGTGTCGCTTGAGT,-1.01
9,TAGAGGATGATGTTGGGCCGGT,-0.523
10,TTGAGTAGTCGCTCTCCAGCTC,-0.0875
11,TTCATCTGGTAACTTAAGCAGC,-0.817
12,TTAATTAAACCATTCCTCTTGC,0.249

# Biological target: TMOD3
# Assay: as above
# Settings: shRNA
row,Sequence,sensor-assay potency score (higher = more potent)
1,TTACAGAACTTTGTATTCGTTA,0.0652
2,TTTCATTATCTCTTAACGCATC,-0.758
3,TTACAATTTGATAACAACTAAA,-1.42
4,TATAGCATTAGCTGCTCTGGTT,-0.335
5,TTTTCTTCTGTAAAAGTCTGTA,-0.198
6,TTTTTGTTATAGCATTAGCTGC,-1.37
7,TTATATTACAGAACTTTGTATT,-0.879
8,TAGGGCACATAGTCTTCCCTGT,-0.185
9,TTCAACAAGATGAGCATCGTTT,-0.31
10,TAACGCATCAATCAGTGCCAGA,-1.33
11,TTTTTCTTCTGTAAAAGTCTGT,0.6
12,TAGTTCTCTTCAAACTCTCTTC,-0.63
